Consider 3 compounds from PubChem BioAssay (NCI).

Test in all cases: NCI-60 one-dose screen, 48 h (100 = growth as untreated, 0 = no growth, -100 = all killed)
In assay [1] the test system is EKVX NSCLC. Particulars: 10 µM unless noted.
For assay [2], the system named is SN12C renal. The conditions noted are these: 10 µM unless noted.
The test system of assay [3] is UO-31 renal. The conditions noted are these: 10 µM unless noted.
For assay [4], the system named is TK-10 renal. Particulars: 10 µM unless noted.
Assay [5] concerns ACHN renal. The conditions noted are these: 10 µM unless noted.
Assay [6] concerns CAKI-1 renal. The conditions noted are these: 10 µM unless noted.
The subject of assay [7] is A498 renal. Particulars: 10 µM unless noted.
The test system of assay [8] is CCRF-CEM leukemia. The conditions noted are these: 10 µM unless noted.
Assay [9] has as its system MOLT-4 leukemia. Particulars: 10 µM unless noted.
The subject of assay [10] is SR leukemia. Particulars: 10 µM unless noted.
Assay [11] has as its system RPMI-8226 leukemia. Particulars: 10 µM unless noted.
Assay [12] relates to OVCAR-8 ovarian. Particulars: 10 µM unless noted.
In assay [13] the test system is OVCAR-5 ovarian. Particulars: 10 µM unless noted.
Assay [14] deals with OVCAR-4 ovarian. The conditions noted are these: 10 µM unless noted.
Assay [15] deals with SK-OV-3 ovarian. The conditions noted are these: 10 µM unless noted.
The test system of assay [16] is IGROV1 ovarian. The conditions noted are these: 10 µM unless noted.
The test system of assay [17] is OVCAR-3 ovarian. Particulars: 10 µM unless noted.
Assay [18] deals with HS 578T breast. Particulars: 10 µM.
In assay [19] the test system is NCI/ADR-RES ovarian. The conditions noted are these: 10 µM unless noted.

This is part of a sample that, as a whole, favours compounds with a hit. Of some 83,000 tested, about 20% had one in any assay.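 Single-dose data. Exposure time 48 hours. Values below 10 considered active.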 A number with no mark means an inactive call. Active and inactive are the calls of the source.

As to `O=S1(=O)OC(c2cc(Cl)c(O)c(Br)c2)(c2cc(Cl)c(O)c(Br)c2)c2ccccc21`, the growth was 110% in assay [1]; 90.6% in assay [2]; 76.5% in assay [3]; 93% in assay [4]; 103% in assay [5]; 107% in assay [6]. Besides, the growth in assay [7] was 86.5%; in assay [8], 93.6%; in assay [9], 92.4%; in assay [10], 92.4%; in [11], 102%; in assay [12], 89.8%. Moreover, the growth was 100% in assay [13]; 101% in assay [14]; 109% in assay [15]; 95.6% in assay [16]; 115% in [17]; 94.1% in assay [18]. For the same compound, the growth in assay [19] was 102%.
As for `COc1cc(NC2CCC(=O)N2c2ccc(Cl)cc2Cl)cc(OC)c1OC` (configuration not stated), the growth is 100% in assay [1]; 109% in assay [2]; 94.5% in assay [3]; 104% in assay [4]; 110% in assay [5]; 95.7% in [6]. The growth was 89.2% in assay [7]; 90.5% in assay [8]; 96.2% in [9]; 95.6% in assay [10]; 102% in [11]; 103% in assay [12]. For the same compound, the growth in assay [13] is 99.5%; in [14] it was 101%; in assay [15], 102%; in assay [16], 105%; in assay [17], 101%; in [18], 102%. Further, the growth in assay [19] is 99.5%.
On to `Clc1ccc(Nc2nccc(Nc3ccc4[nH]ncc4c3)n2)cc1`, for which the growth in assay [1] was 66.7%; in assay [2], 51.6%; in assay [3] it was 17.4%; in [4] it was 61.6%; in assay [5], 47.4%; in assay [6] it was 52.3%. Further, the growth was 39.1% in [7]; 5.15% (active) in assay [8]; 23% in [9]; 2.66% (active) in assay [10]; 18.3% in assay [11]; 22.1% in [12]. Besides, the growth in assay [13] is 64.9%; in assay [14], 49.3%; in assay [15], 88.4%; in assay [16] it was 46.9%; in assay [17], 52.1%; in assay [18] it was 61.5%. Also, the growth in [19] is 38.9%.
